Efflux pump inh – inhibitors of Candida antifungal efflux pumps expressed in yeast; S. cerevisiae Candida pump triplex, Nile Red efflux; inhibition, % at 10 µM; actives 0.44% (n = 330,000); AID 485275;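 active = plate passing quality check with inhibition over a set limit, or well fluorescence over plate mean plus 4 SD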;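 also: Nile Red retained in pooled yeast measured as flow cytometry median fluorescence; 0% = buffer negative control and 100% = Enniatin B positive control; higher means more Nile Red kept so more efflux inhibition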
PHOSPHO1 block – PHOSPHO1 (human) inhibition | Q8TCT1 | recombinant PHOSPHO1, absorbance phosphatase assay | inhibition, % at 13.3 µM | actives 1.1% (n = 290,000) | AID 1565; in the data active = inhibition above about 60%
Target sequence (Q8TCT1 whole entry, looked up): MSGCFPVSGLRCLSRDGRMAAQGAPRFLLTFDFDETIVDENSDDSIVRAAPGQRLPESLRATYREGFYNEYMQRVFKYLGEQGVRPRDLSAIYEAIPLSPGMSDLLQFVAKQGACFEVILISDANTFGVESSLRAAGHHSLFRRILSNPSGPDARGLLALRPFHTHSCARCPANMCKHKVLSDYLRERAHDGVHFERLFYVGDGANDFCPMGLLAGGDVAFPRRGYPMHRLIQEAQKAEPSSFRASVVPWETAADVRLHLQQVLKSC
KCC2 mod – modulates chloride dependent transport by human KCC2 | Q9H2X9 | actives 2.2% (n = 190,000) | B-score of Tl+ flux slope (higher = more flux/activation; lower = inhibition) at 10 µM | KCC2 cells, thallium flux FluoZin-2 fluorescence;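 active = thallium flux slope and its plate-corrected score both differing from the plate sample mean at a set confidence after two filtering rounds, in either direction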;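 also: slope of fluorescence scaled to starting intensity during 10 to 20 s after thallium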
H9c2 protect – modulators protecting cardiomyocytes from myocardial damage | protection from H2O2 cell death, % at 20 µM | actives 0.63% (n = 360,000) | H9c2 cardiomyocytes, H2O2 injury protection, ATPLite, 2 h;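 active = compounds giving at least 50% protection of heart cells from peroxide-induced death in the single-dose screen, raw or plate-pattern-corrected value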;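 also: 0% = DMSO wells with peroxide and 100% = DMSO wells without peroxide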
Calb FLC – affects C. albicans growth with fluconazole | C. albicans CaCi-2 (fluconazole-resistant clinical isolate) + fluconazole, Alamar Blue growth, 48 h | growth inhibition, % (concentration not given with the values) | actives 0.57% (n = 300,000);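 active = growth inhibition above about 58% in most replicates, limit read from the data, passing the limit was not always enough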;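 also: all wells also contain fluconazole at 8 µg/ml as a sub-toxic cotreatment; 0% = median of DMSO wells and 100% = median of geldanamycin control wells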
Yeast cmpd fluor – compound fluorescence in yeast efflux pump counter-screen; S. cerevisiae AD/pABC3, flow cytometry; fluorescence ratio to DMSO, % at 10 µM; shares compounds with Efflux pump inh; actives 4% (n = 1,700); AID 588517;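 active = fluorescence ratio to DMSO above its plate's cutoff, the plate mean ratio plus 5 SD, cut at about 210% in these data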;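 also: unstained yeast with no Nile Red so the signal is compound autofluorescence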
CaMdr1 efflux inh – inhibitors of Candida albicans Mdr1 efflux pump. actives 1% (n = 1,700). shares compounds with Efflux pump inh. AID 588518. S. cerevisiae AD/CaMDR1, Nile Red efflux, flow cytometry. inhibition, % at 10 µM; in the data active = inhibition above about 26%;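 also: 0% = DMSO vehicle and 100% = reference inhibitor; higher means more Nile Red retained so more efflux inhibition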
Cdr2 pump inh – inhibitors of Candida albicans Cdr2 efflux pump. shares compounds with Efflux pump inh. S. cerevisiae AD/CaCDR2, Nile Red retention, flow cytometry. Nile Red retention ratio vs DMSO, % at 10 µM. actives 4% (n = 1,700). AID 588520; in the data active = Nile Red retention ratio vs DMSO above about 190%;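 also: higher ratio means more blocking of Cdr2 efflux of the dye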
Cdr1 pump inh – Candida Cdr1 efflux pump inhibition; inhibition, % at 10 µM; actives 1% (n = 1,700); S. cerevisiae AD/CaCDR1, Nile Red efflux, flow cytometry; AID 588522; shares compounds with Efflux pump inh;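 active = inhibition above the screen-wide mean plus twice its standard deviation, cut at about 32% in these data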
* = called active by the depositor. Sampled rows, rich in hits. Any-hit rate of the full collection: about 3.3%.

How did COc1cccc(NC(=O)c2ccc3c(c2)CCCC3)c1 do in these assays?
Efflux pump inh: 52*; PHOSPHO1 block: 18; H9c2 protect: -15; Calb FLC: 30; Yeast cmpd fluor: 104; CaMdr1 efflux inh: 0; Cdr2 pump inh: 100; Cdr1 pump inh: 0

What do the screens show for `CCN(CC)S(=O)(=O)c1ccc(N/N=C/c2ccc(O)cc2)nc1`?
Efflux pump inh: 0; PHOSPHO1 block: 43; KCC2 mod: -0.36; H9c2 protect: -8; Calb FLC: 21

Results for CCOC(=O)C(=COC(=O)c1ccccc1)NC(=O)Cc1ccccc1 ?
H9c2 protect: 4

How did COc1ccccc1C1CCN(Cc2c(C)[nH]c3ccccc23)CC1 do in these assays?
Efflux pump inh: 0.9*; PHOSPHO1 block: -6; KCC2 mod: 0.67; H9c2 protect: -2; Calb FLC: 7; Yeast cmpd fluor: 108; CaMdr1 efflux inh: 0; Cdr2 pump inh: 96; Cdr1 pump inh: 0

What do the screens show for `COc1cccc(/C=N/NC(=O)C[n+]2ccccc2)c1O`?
Efflux pump inh: 0; PHOSPHO1 block: -16; KCC2 mod: 1.8; H9c2 protect: -1; Calb FLC: -7

How did CCCOP(=O)(c1ccc(N(C)C)cc1)C(Nc1ccccc1)c1ccc(N(C)C)cc1 (centres undefined) do in these assays?
Efflux pump inh: 2.6*; PHOSPHO1 block: 9; KCC2 mod: 0.28; H9c2 protect: -5; Calb FLC: -57; Yeast cmpd fluor: 112; CaMdr1 efflux inh: 0; Cdr2 pump inh: 121; Cdr1 pump inh: 0

What do the screens show for `CCOC(=O)c1nc(Nc2ccccc2C)c2ccccc2n1`?
Efflux pump inh: 0.9*; PHOSPHO1 block: -3; KCC2 mod: -0.39; H9c2 protect: 3; Calb FLC: 37; Yeast cmpd fluor: 104; CaMdr1 efflux inh: 0; Cdr2 pump inh: 109; Cdr1 pump inh: 0

How did O=C(NC(=Nc1nc2ccccc2o1)NC(=O)c1ccccc1)c1ccccc1 do in these assays?
Efflux pump inh: 1.2*; PHOSPHO1 block: -15; KCC2 mod: -0.25; H9c2 protect: 0; Calb FLC: -9; Yeast cmpd fluor: 102; CaMdr1 efflux inh: 0; Cdr2 pump inh: 127; Cdr1 pump inh: 1

How did Cc1nc2c(C(=O)NCc3ccc4c(c3)OCO4)c[nH]n2c(=O)c1Cl do in these assays?
Efflux pump inh: 0; PHOSPHO1 block: 50; KCC2 mod: -0.8; H9c2 protect: 7; Calb FLC: 12

How did O=C(COC(=O)c1cccc(C(F)(F)F)c1)NC(=O)NC1CCCC1 do in these assays?
Efflux pump inh: 0; H9c2 protect: -8

What do the screens show for `CCOc1cccc(C2C(C(=O)c3ccc(C)o3)=C(O)C(=O)N2Cc2ccncc2)c1` (centres undefined)?
Efflux pump inh: 0; PHOSPHO1 block: -36; H9c2 protect: 7; Calb FLC: 30

Results for N#C/C(=C/c1ccc(CNC(=O)C(=O)Nc2cc(Cl)cc(Cl)c2)o1)C(=O)NCc1cccnc1 ?
Efflux pump inh: 8.2*; PHOSPHO1 block: -7; KCC2 mod: -0.027; H9c2 protect: -3; Calb FLC: -9; Yeast cmpd fluor: 105; CaMdr1 efflux inh: 0; Cdr2 pump inh: 110; Cdr1 pump inh: 0

What do the screens show for `CCOC(=O)c1c(N)sc(N)c1C(=O)OCC`?
Efflux pump inh: 0; PHOSPHO1 block: -3; KCC2 mod: -0.79; H9c2 protect: -17; Calb FLC: -23

How did Cc1ccc(NC(=O)COC(=O)c2cc(Cl)ccc2Cl)c(Br)c1 do in these assays?
Efflux pump inh: 1.3*; PHOSPHO1 block: 0; KCC2 mod: 0.38; H9c2 protect: 1; Calb FLC: 1; Yeast cmpd fluor: 97; CaMdr1 efflux inh: 0; Cdr2 pump inh: 87; Cdr1 pump inh: 0

What do the screens show for `Cc1cc(C(F)(F)F)cc(NNC(=O)NC(=O)c2ccc(Cl)cc2)n1`?
Efflux pump inh: 1.3*; PHOSPHO1 block: 32; KCC2 mod: 0.11; H9c2 protect: -4; Calb FLC: 7; Yeast cmpd fluor: 102; CaMdr1 efflux inh: 0; Cdr2 pump inh: 106; Cdr1 pump inh: 0

What do the screens show for `O=C(COC(=O)/C=C/c1ccc2ccccc2n1)NNC(=O)c1ccccc1`?
H9c2 protect: 5

How did CCCNC(=O)C1(C)CCCN(C(=O)Cc2cccc(OC)c2)C1 (centres undefined) do in these assays?
H9c2 protect: -2

What do the screens show for `O=C1/C(=C/c2ccco2)Oc2c1ccc(O)c2CN1CCCCC1`?
Efflux pump inh: 3.1*; PHOSPHO1 block: 29; KCC2 mod: inactive; H9c2 protect: 21; Calb FLC: -10; Yeast cmpd fluor: 105; CaMdr1 efflux inh: 0; Cdr2 pump inh: 101; Cdr1 pump inh: 0

How did Cn1c(=O)oc2cc(S(=O)(=O)N3CCc4ccccc43)ccc21 do in these assays?
Efflux pump inh: 0; PHOSPHO1 block: 16; KCC2 mod: 0.36; H9c2 protect: -8; Calb FLC: -19

Results for C=C(NC(=O)C(=C)NC(=O)c1csc(C2=NC3c4csc(n4)C4NC(=O)c5csc(n5)C(C(C)(O)C(C)O)NC(=O)C5CSC(=N5)/C(=C/C)NC(=O)C(C(C)O)NC(=O)c5csc(n5)C3(CC2)NC(=O)C(C)NC(=O)C(=C)NC(=O)C(=C)NC(=O)C(C(C)C)NC2C=Cc3c(C(C)O)cc(nc3C2O)C(=O)OC4C)n1)C(N)=O (centres undefined) ?
H9c2 protect: 0

Results for O=C(NC1CCCCCCC1)NC1CCCCC1 ?
Efflux pump inh: 1.0*; PHOSPHO1 block: 49; KCC2 mod: 0.45; H9c2 protect: -4; Calb FLC: 9; Yeast cmpd fluor: 113; CaMdr1 efflux inh: 0; Cdr2 pump inh: 105; Cdr1 pump inh: 0

Results for CCn1c(-c2csc(C(C)C)c2)n[nH]c1=S ?
Efflux pump inh: 11*; PHOSPHO1 block: 9; KCC2 mod: 4.6; H9c2 protect: 0; Calb FLC: -12; Yeast cmpd fluor: 100; CaMdr1 efflux inh: 0; Cdr2 pump inh: 108; Cdr1 pump inh: 0

How did O=C1CC2(CCN(C(=O)c3ccc(F)c(F)c3)CC2)Oc2ccccc21 do in these assays?
Efflux pump inh: 0; H9c2 protect: -4; Calb FLC: 13

What do the screens show for `N#Cc1cc([N+](=O)[O-])ccc1NCCc1ccccn1`?
Efflux pump inh: 3.5*; PHOSPHO1 block: -7; KCC2 mod: 0.0021; H9c2 protect: 11; Calb FLC: 15; Yeast cmpd fluor: 116; CaMdr1 efflux inh: 0; Cdr2 pump inh: 120; Cdr1 pump inh: 0

Compound activity from PubChem.
